Experimental data from the supplement of paper PMC8387472.

Key:
Assay in all cases: fraction of 1-bp insertions among edited reads; higher = more 1-bp insertion outcomes
Conditions in all cases: mESC; 2uM; 72 h treatment, harvest day 5
[1] = compound: Nc1nc2[nH]cc(CCc3ccc(C(=O)N[C@@H](CCC(=O)O)C(=O)O)cc3)c2c(=O)[nH]1 [Pemetrexed]
[2] = compound: Nc1ncnc2c1c(-c1cnc3[nH]ccc3c1)nn2C1CCCC1
[3] = compound: O=C(c1cccc(Cl)c1F)N1CCN(Cc2cccc(Nc3nccs3)n2)CC1
[4] = compound: O=C1Cc2c([nH]c3ccc(Br)cc23)-c2ccccc2N1 [Kenpaullone]
[5] = compound: O=c1c(-c2ccc(O)cc2)coc2cc(O)cc(O)c12 [Genistein]
[6] = compound: O=c1cc(N2CCOCC2)oc2c(-c3ccc4c(c3)OCCO4)csc12
[7] = compound: S=c1[nH]cnc2nc[nH]c12 [Mercaptopurine (6-MP)]
[8] = compound: S=c1nc[nH]c2nc[nH]c12 [6-Mercaptopurine (6-MP) Monohydrate]

Target	fraction of 1-bp insertions among edited reads [1]	fraction of 1-bp insertions among edited reads [2]	fraction of 1-bp insertions among edited reads [3]	fraction of 1-bp insertions among edited reads [4]	fraction of 1-bp insertions among edited reads [5]	fraction of 1-bp insertions among edited reads [6]	fraction of 1-bp insertions among edited reads [7]	fraction of 1-bp insertions among edited reads [8]
25.0 (DMSO control at this site: 1-bp insertion 0.017, MH deletion 0.774, edited 0.143) GGGCCTGAATGGTGTGGACATCTACTCGCTGGTGAGCTGGTGACTGAAAACATTCAGTGGC	0.0305	0.0264	0.0219	0.0271	0.0281	0.0315	0.0245	0.0323
31.0 (DMSO control at this site: 1-bp insertion 0.315, MH deletion 0.329, edited 0.026) ACCTCCACAGGCTGGGTGGCCCGGAGGCTGGGCGGCCCGGAGGCTGGGCTGGGCGAGTATC	0.0954	–	0.127	0.173	0.102	0.138	0.178	0.208
33.0 (DMSO control at this site: 1-bp insertion 0.008, MH deletion 0.771, edited 0.112) CATTAAGAGCAGCTGCCGGCCCCCAAGTGGACAGAGCTGGCCCTGCTGATTCAACAGTGCA	0.0161	0.0263	0.0349	0.0243	0.0314	0.0159	0.0358	0.0255
15.0 GCGCCTCCAATGACCCAGTGGGATCCTACTCCATAATGGGATCCTGGGGATTCCTCGCTCC	–	–	–	–	0.0821	–	–	0.0929
47.0 (DMSO control at this site: 1-bp insertion 0.095, MH deletion 0.585, edited 0.118) GAGTGGTCCCGAGCCAGGAACTGTGTGTGTTGCAGGGGGGCAGTAACTCCCCAACTCCCTC	0.0508	0.158	0.144	0.101	0.0861	0.108	0.101	0.142
40.0 (DMSO control at this site: 1-bp insertion 0.072, MH deletion 0.192, edited 0.189) GCGAATCAACTGTTCAACAACAGCAGCAGCCACCTGGAGGACTACAGTGGCCTGTCCGTGT	0.0582	0.107	0.0793	0.0742	0.0673	0.0807	0.0821	0.084
46.0 TTAAGAGCAATGTTCACGCAACTTGAAATTATATCTGTGGTCTTCAAATTGTCTTTTGTCA	0.309	0.0621	–	–	0.25	–	–	0.17
43.0 (DMSO control at this site: 1-bp insertion 0.134, MH deletion 0.714, edited 0.104) AGTTTAACTTACTCCGGCCAAAAAAGAACTGCACCTCTGGAGCGGGTTAGTGGTGGTGGTA	0.101	0.0907	0.0417	0.058	0.0866	0.0822	0.0946	0.122
32.0 (DMSO control at this site: 1-bp insertion 0.03, MH deletion 0.85, edited 0.898) AGAAGTCCAGGATCAGGGGGACTGGGGTCGGGAGGGTGGGGCAGGAAGGAAGCCAGAATCA	0.0205	0.0205	0.0247	0.0214	0.0197	0.0144	0.0169	0.0198
41.0 (DMSO control at this site: 1-bp insertion 0.022, MH deletion 0.754, edited 0.115) AAAGAGACAGCAGGTATGAATCCATCTTCCTGACCCTTGGGACCAGCCGGGGCAGTGAAGC	0.0232	0.0155	0.0392	0.0338	0.0158	0.0195	0.0292	0.0487
45.0 (DMSO control at this site: 1-bp insertion 0.017, MH deletion 0.666, edited 0.101) TTACACAGCATGAACTGCTAGGTGATGATGTCAGATTCGGTTTTACTAACTTCTCCAAAAA	0.0325	0.0301	0.0412	0.0351	0.0293	0.0264	0.0287	0.0267
27.0 CCAGAATTAGAACATATCATCTGGACCCTTTTCCATCTGGACCCTTTTCCAGCACACCCTG	–	0.169	–	0.146	0.183	0.158	0.141	0.187
19.0 (DMSO control at this site: 1-bp insertion 0.121, MH deletion 0.101, edited 0.057) TCTGCAGGGGTCGGAACCCGGGGGCTAGGGCTATCCCGGGGGCTAGGGCTATTAGCGAACC	0.0345	0.138	0.109	0.0939	0.0748	0.0634	0.0615	0.104
4.0 (DMSO control at this site: 1-bp insertion 0.146, MH deletion 0.523, edited 0.125) ACGCCTTAGTGCACGAGTGACGGGATAATGTGGTCTCAGGTAATTGATAGGCTTCCAACTT	0.121	0.237	0.18	0.171	0.126	0.137	0.161	0.153
3.0 (DMSO control at this site: 1-bp insertion 0.109, MH deletion 0.149, edited 0.09) TGCTAGCGCCCCCACAAAGCGGACCAGCCAGCACTATAGGGAATAAGGCCAACTTGCACCC	0.184	0.227	0.152	0.104	0.116	0.13	0.15	0.0992
23.0 AGAACAAAGCGCTCATATAACGATATGGGGGGTTATGGGGGGTTGAATTGCTTCAGCACGA	–	–	0.008	–	–	–	–	–
42.0 (DMSO control at this site: 1-bp insertion 0.145, MH deletion 0.655, edited 0.132) GGGCTAAACCTATGAGCACAGTAGAACTAAGGGTGGGTGGTGTAGCTAAAGAACTTGACCA	0.118	0.246	0.201	0.21	0.144	0.141	0.181	0.198
0.0 (DMSO control at this site: 1-bp insertion 0.463, MH deletion 0.339, edited 0.14) AGGATTACCGAGACCTACGCGAACCGAAATCGCTGTCCGGTGCGCAAGCAGGGCTGGCGTC	0.375	0.623	0.624	0.604	0.453	0.395	0.543	0.518
18.0 (DMSO control at this site: 1-bp insertion 0.114, MH deletion 0.789, edited 0.094) GCGCAAGTGCATAAGTTTTTCTTAAGGCGTGCCTTTAAGGCGTGCCTTTGTCGGTCCTGGA	0.0804	0.12	0.114	0.134	0.0973	0.0588	0.137	0.13

Target	fraction of 1-bp insertions among edited reads [1]	fraction of 1-bp insertions among edited reads [2]	fraction of 1-bp insertions among edited reads [3]	fraction of 1-bp insertions among edited reads [4]	fraction of 1-bp insertions among edited reads [5]	fraction of 1-bp insertions among edited reads [6]	fraction of 1-bp insertions among edited reads [7]	fraction of 1-bp insertions among edited reads [8]
28.0 (DMSO control at this site: 1-bp insertion 0.035, MH deletion 0.77, edited 0.142) TGGTTCTTCCTTTGTAGAGAGTGTTCATCTGGGAATCTGGGACTTGGATGAGACAATCATT	0.0369	0.0494	0.0462	0.0461	0.032	0.0316	0.0428	0.0506
22.0 (DMSO control at this site: 1-bp insertion 0.573, MH deletion 0.229, edited 0.045) CTGATGGTTGAAGGATTTAGCCGGGGTCCTAGACGCCGGGGTCCTAGACGAAAGGGCCACG	0.447	–	0.671	0.604	0.595	0.623	0.587	0.601
7.0 (DMSO control at this site: 1-bp insertion 0.128, MH deletion 0.374, edited 0.098) TACTCAACCGAGACCTACGCGAACCGAAATCGTATGCCGGTGCGCAAGCAGGGCTGGCGTC	0.0646	0.128	0.15	0.156	0.12	0.16	0.145	0.197
8.0 GCATGCGTGTTTTGGGACAATGTAGTATACATTTGGGAGGCTCTCAGCTTTTCCCAATAAA	0.255	0.646	–	0.441	–	–	–	0.442
44.0 (DMSO control at this site: 1-bp insertion 0.181, MH deletion 0.512, edited 0.123) ACACATACCTTCTTCGAGGCAGCCAGCATGATGAGACAGGTCTCCCACAAACACATCGTGT	0.127	0.293	0.235	0.235	0.173	0.169	0.24	0.188
26.0 (DMSO control at this site: 1-bp insertion 0.518, MH deletion 0.262, edited 0.026) AGGGCGCGCCCCACGCACTCTGCGGCAAGTCCCTCTGCGGCAAGTCCTCGGCCCGGAAGAC	0.284	0.567	0.537	0.496	0.46	0.363	0.491	0.494
5.0 (DMSO control at this site: 1-bp insertion 0.214, MH deletion 0.567, edited 0.105) CGCTGACCCGAGACCTACGCGAACCGAAATCGGCGACCGGTGCGCAAGCAGGGCTGGCGTC	0.184	0.293	0.277	0.277	0.203	0.187	0.27	0.272
34.0 (DMSO control at this site: 1-bp insertion 0.184, MH deletion 0.385, edited 0.103) ATTATAGGACCCTGAGGGAGCAGAGATGTGGGAATGGGGGCCGAGCCAATTGTGATGTAAG	0.121	0.233	0.211	0.154	0.11	0.176	0.213	0.2
1.0 (DMSO control at this site: 1-bp insertion 0.521, MH deletion 0.323, edited 0.141) GTGTCACAGTGCACGAGTGACGGGATAATGTGCTGACAGGTAATTGATAGGCTTCCAACTT	0.486	0.73	0.653	0.673	0.54	0.552	0.591	0.6
29.0 (DMSO control at this site: 1-bp insertion 0.084, MH deletion 0.745, edited 0.133) TTGATGAACTTCCTCTTCTTCTCATGTCTCCGGTCTCCGGTAGGCCACGTGCATGGCCACT	0.0781	0.112	0.119	0.11	0.072	0.0694	0.105	0.115
39.0 (DMSO control at this site: 1-bp insertion 0.328, MH deletion 0.371, edited 0.204) CTGCACAGTCACTTAGGATAGGAGAAGATGATGTATAGGGTTTAGTGGGAGATGTTGCAAG	0.395	–	0.45	0.572	0.372	0.355	0.407	0.417
20.0 (DMSO control at this site: 1-bp insertion 0.349, MH deletion 0.138, edited 0.084) TACAGGTGTAGACTGGTTACGTGGCTGCGGAATTGACTGGTTACGTGGCTGCGGAATTTTG	0.22	0.456	0.453	0.429	0.278	0.203	0.376	0.22
38.0 (DMSO control at this site: 1-bp insertion 0.063, MH deletion 0.487, edited 0.17) GGGCTGGGTGCTAAAATGAGGAGCTCCAAGAAGACTGAGGTGAACCTGGAGGCCCCTGAGC	0.0448	0.104	0.0891	0.102	0.0646	0.0742	0.0697	0.0502
30.0 (DMSO control at this site: 1-bp insertion 0.074, MH deletion 0.67, edited 0.142) GAGCTGGCATGAGTATTTGTGCCACATGGCTCCCACATGGCTCCACATGCAAGTTTGAAAC	0.0714	0.113	0.0986	0.0891	0.0719	0.0702	0.0954	0.0905
2.0 (DMSO control at this site: 1-bp insertion 0.364, MH deletion 0.356, edited 0.125) GGTGCCCCCGAGACCTACGCGAACCGAAATCGATGTCCGGTGCGCAAGCAGGGCTGGCGTC	0.327	0.539	0.498	0.478	0.309	0.331	0.452	0.434
17.0 (DMSO control at this site: 1-bp insertion 0.112, MH deletion 0.348, edited 0.058) CCATAGCGCGATAAATATGACGGCTCATCCTGTATGACGGCTCATCCTGTATCAACTGTCC	0.0727	0.193	0.111	0.166	0.119	0.172	0.17	0.144
35.0 (DMSO control at this site: 1-bp insertion 0.01, MH deletion 0.72, edited 0.098) CCACTTTTAGAGAGGGTGAAAATCATCAGTTATCATCAGGGCAACAAATTGCTTTCTCCTA	0.0156	0.0183	0.0381	0.0204	0.00956	0.0278	0.0333	0.0402
21.0 CGATTGAGAGTCAAACGGGCCAGAAAACTCCGGGAACGGGCCAGAAAACTCCGGGGCATGG	0.0119	0.0122	–	0.0245	0.0192	0.0417	0.0152	0.0297
16.0 (DMSO control at this site: 1-bp insertion 0.172, MH deletion 0.29, edited 0.05) CGGACTGCACACATGGGTAGGATCGTGCACGCGAGGTAGGATCGTGCACGCGAAGTTATTC	0.149	0.218	0.178	0.198	0.144	0.19	0.165	0.166
